Compounds without any hit were thinned out: in the full panel of roughly 83,000, 20% have a hit.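 Each cell line was grown in a 96-well plate and treated with one concentration of compound for 48 hours. Values below 10 were considered active.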 Unmarked numbers belong to inactive results. The source made the active and inactive calls.

This assay concerns HL-60(TB) leukemia. Description: NCI-60 one-dose screen, 48 h (100 = growth as untreated, 0 = no growth, -100 = all killed). Conditions: 10 µM unless noted.
With `NS(=O)(=O)c1ccc(-n2ncc3c(NC4CCCCC4)ncnc32)cc1`, the growth is 70.7%. For `COc1cccc(-c2nc(-c3ccc(NC(=O)c4ccccc4)cc3)[nH]c2-c2ccnc(Br)c2)c1` the value was -34% (active); for `O=C1c2cccc3cccc(c23)C(=O)N1CCCCCCCCCCN1C(=O)c2cccc3cccc(c23)C1=O`, 99.6%.

For the compound `CCOC(=O)n1ccn(C)c1=S`, the growth was 101%. Turning to `Cc1ccsc1C(=O)CC(=O)C(F)(F)C(F)(F)C(F)(F)F`, the growth was 107%. In the case of `O=C(N=Nc1c(Cl)c(O)c2ccccc2c1O)C(=O)Nc1cccc(C(F)(F)F)c1` it was 6.33% (active).

With `Oc1c(I)cc(I)cc1CN(Cc1ccccn1)Cc1ccccn1`, the growth is 2.58% (active). `CN(C)c1ccc(/C=C2\C=C(c3ccccc3)N(CCc3ccccc3)C2=O)cc1`: the growth is 74.5%.

On to `CCCN1C(=O)/C(=c2\sc3n(c2=O)NC2C(N=3)N(CC)C(=O)N2CC)c2ccccc21` (stereo not given), for which the growth was -18.4% (active). In the case of `COc1cnc2c(c1)C(=O)c1c-2n(CCCCl)c(=O)c2ccncc12` it was 15.8%. On to `Cn1c(=O)c2c(nc3n(-c4ccc(Cl)cc4Cl)c(Sc4nc(-c5ccccc5)c(C#N)c(=O)[nH]4)cn23)n(C)c1=O`, for which the growth is 76.5%. For `CN(C)c1ccc(O)c2c1CC1CC3C(N(C)C)C(=O)C(C(N)=O)=C(O)C3(O)C(=O)C1=C2O` (stereo not given) the value was 51.3%.

For the compound `OC(c1ccc(Cl)cc1)(c1ccc(Cl)cc1)C(O)(c1ccc(Cl)cc1)c1ccc(Cl)cc1`, the growth was 51.2%. For `O=C(c1ccccc1O)N1CCCC1` the value was 91.8%; for `O=C(Cn1nnc([N+](=O)[O-])n1)c1ccccc1`, 38%; for `COc1cc(CNc2ccccc2C(=O)N2CCN(C(=O)c3cc(-c4cc(OC)c(OC)c(OC)c4)n4nc(-c5ccccc5)cc4n3)CC2)cc(OC)c1OC`, 34.7%. For `COc1ccc2c(c1)CCNC21C(=O)Nc2c(Br)cc(Br)cc21` (stereo not given), the growth was 117%. Turning to `Cc1ccc(-c2nc3nc(-c4ccccc4)nc(N4CCN(S(=O)(=O)c5ccccc5)CC4)c3o2)cc1`, the growth was 107%. Turning to `S=c1n(CNc2ccc(Cl)nn2)nc(-c2cc(Cl)cc(Cl)c2Cl)n1/N=C/c1ccc(Cl)cc1`, the growth was 3.47% (active). In the case of `COc1ccc(C(=O)/C=C/c2ccc(C)cc2)cc1OC` it was 58.4%; in that of `COc1cccc(C(=O)NCCNc2cc(-c3cn(-c4ccccc4)nc3-c3cccc(OC)c3)ccn2)c1`, 41.5%.

As to `COc1ccc(/C=c2\sc3n(c2=O)NC2C(N=3)N(C)C(=O)N2C)cc1` (stereo not given), the growth is 98.4%. In the case of `COc1cc2c(cc1OC)-c1c(oc3c4c(ccc3c1=O)OC(C)(C)C=C4)CO2` it was 46.4%; in that of `CN(C)C(=O)c1cc2cnc(Nc3ccc(-c4csc5c(=O)cc(N6CCNCC6)oc45)cc3)nc2n1C1CCCC1`, -21% (active); in that of `O=C(Cc1nc2cc(Cl)c(Cl)cc2nc1CC(=O)c1ccccc1)c1ccccc1`, 29.7%. In the case of `CNCCNc1nc2ccccc2c2c(=O)c3cc(F)ccc3sc12` it was -33.1% (active). In the case of `O=C1OCC2=C1C(c1ccncc1)c1cc3c(cc1N2CCO)OCO3` (stereo not given) it was 99.2%; in that of `O=C1Nc2ccccc2SC1C1SC(=S)N(Cc2ccccc2)C1=O` (stereo not given), 0.669% (active); in that of `Fc1ccc2[nH]cc(-c3nc(-c4c[nH]c5ccncc45)cs3)c2c1`, -42.1% (active). On to `O=C(c1ccccc1)[C@@H](c1ccccc1)[C@]1(O)C(=O)Nc2ccccc21`, for which the growth is 107%.

As for `Cc1ccc2c(c1)CC(O)CC1C(=O)N(CCO)CC(=O)N21` (stereo not given), the growth is 96.9%. In the case of `Nc1ccc(C2c3ccccc3Oc3ccccc32)cc1` it was 115%.

As to `CCc1ccc2nc(NC(=O)Cc3csc(NC(=O)c4ccco4)n3)sc2c1`, the growth was 74.2%. For `O=C(/C=C\c1ccco1)/C=C/c1ccco1` the value was 106%; for `O=S(=O)(c1ccc(OCCO)cc1)c1ccc(OCCO)cc1`, -0.844% (active). In the case of `O=C1CN(CO)C(=O)CN1CO` it was 107%; in that of `CC(C)(C)c1nn(-c2ccccc2)c2c1CC1(CN2Cc2ccc(Cl)cc2)C(=O)c2ccccc2C1=O`, 90.8%. In the case of `COc1cc2nc(Cl)nc(Nc3cccc(C(=O)/C=C/c4ccc(Cl)cc4)c3)c2cc1OC`, the growth is 51.7%. For `CC(C)(Sc1cc(C(C)(C)C)c(O)c(C(C)(C)C)c1)Sc1cc(C(C)(C)C)c(OC(=O)CCC(=O)O)c(C(C)(C)C)c1` the value was 56.1%.

Consider `CCCCn1c(NC(C)=O)c(S(=O)(=O)c2ccccc2)c2nc3ccccc3nc21`, for which the growth is 88.5%.

Source of the values: PubChem BioAssay (NCI).
